# Measurements reported in ChEMBL document CHEMBL3988442, “University of Dundee, Small-Polar-MMV Screening Library” (2021).
# Hit rate of the full screen: of about 48,000 compounds, about 13,000 (27%) showed an effect of 50% or more. This is one part of the list.
# System: Wolbachia pipientis
# Assay: Anti-Wolbachia Cell-Based Screen
# Assay type: functional
# Design: scale not given: in the data most compounds retested in dose-response had high values
# Details: 5 µM
row,SMILES,Percent Effect
1,Cc1nn(C)c2nc(N3CCCC3c3nccs3)sc12 (centres undefined),105.7%
2,CC(C)c1cc(NC(=O)CN2CCc3c(nc(C(C)C)n3C)C2)on1,6.487%
3,c1ccc(-c2nnc(CN3C[C@@H]4CC[C@H](C3)N(CC3CCC3)C4)o2)cc1,0.05664%
4,CN(C)CC1CN(Cc2c(Cl)ccc3cccnc23)CCO1 (centres undefined),-12.27%
5,Cc1nc(C(=O)NCc2ccc(N3CCNC(=O)C3)c(F)c2)cs1,-8.487%
6,Cn1cccc1C(=O)N1CCO[C@@H]2CN(Cc3nccs3)C[C@@H]2C1.O=C(O)C(F)(F)F,127.2%
7,Cc1nc(-c2cccc(N3CCC(NC4CCSC4)CC3)c2)cs1 (centres undefined),-11.84%
8,O=C(NCc1cccc(F)c1)N1CCC2(CC(=O)N(c3ccsc3)C2)C1 (centres undefined),6.273%
9,N[C@@H]1c2ccccc2C2(CCN(C(=O)c3ccc(Cl)cn3)CC2)[C@H]1O,2.711%
10,COCCC1(C(=O)O)CCCN(Cc2ccccc2OCCO)C1 (centres undefined),-7.98%
11,Cn1cc(C(C)(O)CNc2ccc(C(F)(F)F)cn2)cn1 (centres undefined),-6.245%
12,CSCCCNC(=O)C1CCC(=O)N(C2CCCC2)C1 (centres undefined),-0.8236%
13,COc1ccc(CNC[C@H]2COCc3nc4cccnc4n32)cc1,-4.105%
14,CCN(CC)C(=O)[C@@H]1C[C@H](N)CN1C(=O)c1cc2c([nH]c1=O)CCC2,-7.026%
15,CC(=O)N(C)Cc1ccccc1NCc1c(C)noc1C,25.91%
16,O=C(NC1CCN(c2ccccc2OC(F)F)C1)c1c[nH]nn1 (centres undefined),107.7%
17,CC1CN(C(=O)c2cscn2)c2ccccc2S1 (centres undefined),-14.12%
18,CC(C)[C@@H]1CN(C2CCN(Cc3ccccc3)CC2)C[C@H]1NS(C)(=O)=O,57.6%
19,Cc1noc(C)c1CN1CC2(CCN(C(=O)c3ccoc3C)C2)CC1=O (centres undefined),-6.391%
20,CCN1C(=O)CC(N(C)Cc2nc3ccccc3c(=O)[nH]2)C1=O (centres undefined),-2.279%
21,O=C(NCCN1CCCCCC1=O)c1n[nH]c(=O)c2ccccc12,-2.472%
22,C=Cn1ncc(CN2C[C@@H]3C[C@@H](O)CN3C[C@@H]2Cc2ccccc2)c1C,135.2%
23,CCN1CCC(Cn2ccc3ccc(C(=O)OC)cc3c2=O)C1 (centres undefined),-7.454%
24,CNc1cncc(C2CCCN2C(=O)CCn2ccnc2)n1 (centres undefined),78.35%

row,SMILES,Percent Effect
1,CCOC(=O)Cn1ccc2cc(NC(=O)N3CCSCC3)ccc21,-0.3314%
2,CCCN(CC(F)F)c1cc(COC)nc2ncnn12,-12.24%
3,O=C(NCc1cn2c(n1)CN(Cc1ccccn1)CC2)C1CCC1.O=C(O)C(F)(F)F.O=C(O)C(F)(F)F,-6.874%
4,CCc1cc(=O)[nH]c2nnc(SCC(=O)NC)n12,-1.194%
5,O=C(CCN1CCCN(c2nccs2)CC1)NCC1CCCCC1,-7.888%
6,Cc1cnn(-c2ccc(S(=O)(=O)N(C)CC(F)F)cc2F)c1,2.178%
7,COc1ccc(NCc2ccccc2N2CCN(C(C)=O)CC2)cn1,3.995%
8,CC(C)c1nc(C2CCCN(C(=O)c3ccc4c(c3)COC4)C2)no1 (centres undefined),126.8%
9,CN1CCN([C@@H]2CCN(C3CCOC3)[C@H]2Cc2cnn(C)c2)CC1.O=C(O)C(F)(F)F.O=C(O)C(F)(F)F.O=C(O)C(F)(F)F (some centres undefined),-5.901%
10,COCCN1CCC2(CC1)CC(N1CCOCC1)c1cc(C)ccc12.O=C(O)C(F)(F)F.O=C(O)C(F)(F)F (centres undefined),-13.01%
11,Cc1nn(C)c(C)c1NC(=O)CNC(c1ccc(F)cc1)C1CCC1 (centres undefined),19.96%
12,CC(=O)N1CCC(C(=O)Nc2nnc(C(F)(F)F)[nH]2)CC1,-2.768%
13,O=S(=O)(CCNCc1cc(O)c2cc(F)ccc2n1)N1CCCC1,-19.62%
14,CC1COc2ccccc2N1C(=O)c1cscn1 (centres undefined),-0.3654%
15,O=C(c1ccncc1F)N1C[C@H]2CC[C@@H]1CN(Cc1cccnc1)C2,-17.68%
16,CCN(CC1CCCO1)C(=O)Nc1cccc(N2CCOCC2)c1 (centres undefined),-20.72%
17,CCc1nc(CN(C)C2CCN(CCn3cccn3)C2)no1 (centres undefined),113.6%
18,O=C(NC1CC1)C1CCc2nnc(-c3cccc(C(F)(F)F)c3)n21 (centres undefined),107.7%
19,c1cnc(N2CCC(c3n[nH]c4ncccc34)C2)nc1 (centres undefined),117.8%
20,CN(C)CC(=O)N1Cc2nnn(C)c2C(COCC2CC2)C1 (centres undefined),-6.376%
21,CC(C)c1nc(CNc2ccc(N3CCC(CO)CC3)cn2)cs1,0.232%
22,O=C([C@@H]1CCCO1)N1CCC(Cn2cc(-c3ccsc3)nn2)CC1,-13.58%
23,CC1(C)[C@H](Cc2cc(CO)on2)C[C@@H]1N(CC1CC1)CC1CC1,3.295%
24,CN1CC2(CCCN(c3cnccn3)C2)OC1=O (centres undefined),1.527%

row,SMILES,Percent Effect
1,O=C(c1ccc(F)c(Cl)c1)N1C[C@@H]2CC[C@H](C1)N(Cc1ccccc1)C2,2.522%
2,Cc1cc(C)n(CC(C)NCc2cnc3c(C)cccn23)n1 (centres undefined),-11.8%
3,O=C(CCn1cccn1)NCC(c1cccs1)N1CCCC1 (centres undefined),-57.56%
4,O=C(CSc1ccccc1)N1C[C@H]2CC[C@@H]1CN(Cc1ccncc1)C2,-7.761%
5,CC(CN1CCOCC1)NCC1CCN(c2cnn(C)c(=O)c2)CC1 (centres undefined),-0.8467%
6,CC(C)NC(=O)NC[C@H]1OC[C@@H](NCc2ccccc2O)[C@@H]1O,1.072%
7,COc1ccccc1C(=O)N1CC2(COC(C)(C)OC2)C1,-9.843%
8,CN(CCc1ccncc1)Cc1nccn1Cc1ccccc1,0.009024%
9,Cc1ccccc1OCCC(=O)N(C)Cc1c(C)noc1C,-17.09%
10,c1ccc(-n2cncn2)c(CNCCn2cccn2)c1,-10.78%
11,O=C(Cc1cccc(O)c1)NCCCNC(=O)c1cccc(F)c1,107.1%
12,COc1ccc(CN2CCOC[C@H](Oc3cccnc3)C2)cc1,-13%
13,CCC(C)NC(=O)NCCC(=O)N1CCN(c2ccccn2)CC1 (centres undefined),129.1%
14,COCC(=O)N1CCC2(CC1)CC(N1CCN(C)CC1)CO2 (centres undefined),-3.796%
15,O=C(NCc1ccco1)c1ccc(N2CCOCC2)cc1,-7.738%
16,Cc1cnccc1N1CCN(C[C@]2(O)CCCN3CCCC[C@@H]32)CC1,-12.63%
17,CCCc1ccc(OCCNCc2ccco2)c(OC)c1.Cl,-10.12%
18,CNC(=O)C1(c2cnccn2)CCCN1C(=O)c1ccc(F)cc1 (centres undefined),95.13%
19,Cc1ncc2c(n1)CN(Cc1nnc(-c3occc3C)o1)CC2,2.201%
20,O=C(NC1CCN(c2ccc(-c3ccccc3F)nn2)C1)C1CCC1 (centres undefined),-17.95%
21,Cc1cnc(C(=O)N2CCC3(CCN3Cc3ccc(F)cc3)C2)cn1.O=C(O)C(F)(F)F (centres undefined),105.8%
22,O=C(NCC1CN(c2ncccn2)Cc2nccn2C1)c1cccnc1.O=C(O)C(F)(F)F (centres undefined),8.129%
23,Cc1cccc(NC(=O)N2CCC3(CC(=O)N(c4ccsc4)C3)C2)c1 (centres undefined),111.9%
24,CC(C)n1nc(CN2CCCC2=O)c2c1CN(C(=O)c1ccco1)C2,113.5%

row,SMILES,Percent Effect
1,O=C(c1cnccn1)N1CCn2cnc(COCC3CC3)c2C1,-16.54%
2,COc1ccc(C(C)Nc2ncc(C(N)=O)cc2Cl)cc1OC (centres undefined),2.755%
3,Cc1ccc(Oc2nccnc2C2CCN(C(=O)C(C)(C)N)CC2)cc1,108.2%
4,COC(=O)N1CCc2ccccc2C1C(=O)NCc1ccncc1 (centres undefined),5.289%
5,Cc1csc(NC(=O)C2(C)CN(C)CCO2)n1 (centres undefined),103.9%
6,Cn1ccnc1-c1nccn1-c1cccc(CN2CCCC2)c1,-8.491%
7,CCc1nc2n(n1)CC(NCc1ccnc(-c3ccccc3)n1)CC2 (centres undefined),7.748%
8,CCOCCNC(=O)CCC1CCCO1 (centres undefined),-23.31%
9,CN(Cc1cccc2ncccc12)C(=O)CCn1ccc(=O)[nH]c1=O,10.3%
10,Cc1cc(NS(=O)(=O)c2ccc(C(=O)O)cc2F)ccc1F,102.3%
11,COCC(c1ccccn1)N(C)C(=O)c1cc(-c2ccc(O)cc2)n[nH]1 (centres undefined),-10.51%
12,Cl.c1cnc(N2CCCC(NCc3ccc(-n4ccnc4)cc3)C2)nc1 (centres undefined),24.04%
13,COC(=O)NCC(=O)N(C)Cc1csc(-c2cccs2)n1,-9.296%
14,O=C(NCCSC1CCCC1)c1c(F)cccc1F,10.15%
15,CC(C)CC(C#N)NC(=O)CCNC(=O)C(C)(C)C (centres undefined),9.809%
16,CN1CCN(c2cc(NC(=O)c3cnccn3)ncn2)CC1,-2.529%
17,N#Cc1c(Cl)nsc1NCc1ccc(N2CCSCC2)cc1,-6.213%
18,CCC[C@H]1CN(Cc2nccn2C)C[C@@H]1NC(=O)C1(COC)CCC1,-15.87%
19,Cc1nc(CN2CCc3nc(N4CCCC4)nc(NC(C)C)c3C2)cs1,-7.957%
20,COC(=O)c1ccc(CNC(=O)Cc2csc(C(C)=O)c2)cc1,12.04%
21,CNC(=O)c1ccc(C2CN(C(=O)c3cnn(C)c3)CCO2)nc1 (centres undefined),109.7%
22,Cc1cc(C(=O)N2CCc3nc(N4CCCC4)nc(C)c3CC2)c(C)o1,102.5%
